CYP2C9 act: CYP2C9 (human) activation; P11712; AID 1024; recombinant CYP2C9, luciferin-H conversion, luminescence; stronger effect = higher value; factor 1 = untreated enzyme, 0 = blocked; 96,000 compounds, 1.4% hits; activation factor at 5 µM;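 active = activation factor of 2 or more for CYP2C9 at a 5 µM dose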;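 note: 0 = sulfaphenazole-blocked wells and 1 = vehicle-only wells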
CYP2C19 inhib: human CYP2C19 inhibition; AID 778; CYP2C19 Supersomes, luciferin-H EGE luminescence, 30 min; 96,000 compounds, 21% hits; inhibition, % at 5 µM; P33261;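 active = CYP2C19 inhibition above a set limit at 5 µM in the primary screen, cut at about 50% in these data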;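 note: plate controls were negative control wells for no effect and 2.5 mM tranylcypromine positive control for full effect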
CYP2C19 activ: cytochrome P450 2C19 (human) activation. 96,000 tested, under 10 active. activation factor at 5 µM. P33261. recombinant CYP2C19, luciferin-H EGE luminescence; stronger effect = higher value; 0 = fully inhibited enzyme, 1 = untreated enzyme;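 active = activation factor of at least 2 at 5 µM in the primary screen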;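 note: 0 = wells with 2.5 mM tranylcypromine and 1 = vehicle-only wells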
Cav32 inh: blocks human Cav3.2 T-type calcium channel; O95180; Cav3.2-expressing cells, Fluo-4 calcium fluorescence FDSS; stronger effect = lower value; B-score at 10 µM; 100,000 compounds, 4% hits;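 active = single-dose well whose peak fluorescence ratio is a statistical outlier from its plate by either plate-standardised score or position-corrected B-score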
CYP2C9 inh: human CYP2C9 inhibition | CYP2C9 Supersomes, luciferin-H conversion, luminescence | inhibition, % at 5 µM | 96,000 compounds, 20% hits;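 active = blocking of liver enzyme CYP2C9 beyond about 50% at 5 µM, limit read from the data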
* marks the source's active call; other numbers are inactive results. Most compounds without a hit are left out; they make up all but 27% or so of the library.

Results for COc1ccc(NC(=O)CN2CCN(C3c4ccccc4-c4ccccc43)CC2)cc1 ?
CYP2C9 act: 0.1; CYP2C19 inhib: 59*; CYP2C19 activ: 0.4; Cav32 inh: -0.56; CYP2C9 inh: 95*

How did CC(C)N=c1cc2n(-c3ccc(Cl)cc3)c3ccccc3nc-2cc1Nc1ccc(Cl)cc1 do in these assays?
Cav32 inh: -3.9*

What do the screens show for `Cc1cc(NC(=O)CSc2ccccc2)no1`?
CYP2C9 act: 0.6; CYP2C19 inhib: 51*; CYP2C19 activ: 0.5; Cav32 inh: 0.24; CYP2C9 inh: 38

What do the screens show for `S=C(NCCC(c1ccccc1)c1ccccc1)Nc1ccccc1Cl`?
CYP2C9 act: 0.3; CYP2C19 inhib: 55*; CYP2C19 activ: 0.4; Cav32 inh: -3.4; CYP2C9 inh: 66*

How did CCCOC(=O)c1ccc(OCC(O)CN2CCN(C(=O)c3ccccc3)CC2)cc1 (centres undefined) do in these assays?
CYP2C9 act: 0.4; CYP2C19 inhib: 11; CYP2C19 activ: 0.9; Cav32 inh: 0.29; CYP2C9 inh: 64*

Results for Cc1cccc(OCCn2nc(C(=O)O)c3ccccc3c2=O)c1 ?
CYP2C9 act: 0.3; CYP2C19 inhib: 72*; CYP2C19 activ: 0.3; Cav32 inh: -0.68; CYP2C9 inh: 68*

What do the screens show for `Cc1cc(C)nc(-n2nc(C)c3c(C)c(C)c(C)nc32)n1`?
CYP2C9 act: 1; CYP2C19 inhib: -5; CYP2C19 activ: 1.1; Cav32 inh: -0.38; CYP2C9 inh: 0

What do the screens show for `CCCCOc1ccc(/C=N/NC(=O)c2csc(C)c2C)cc1`?
CYP2C9 act: 0.4; CYP2C19 inhib: 65*; CYP2C19 activ: 0.3; Cav32 inh: -2.2; CYP2C9 inh: 60*

Results for Cc1occc1C(=O)NCc1ccc2c(c1)OCO2 ?
CYP2C9 act: 0.7; CYP2C19 inhib: 88*; CYP2C19 activ: 0.1; Cav32 inh: -0.0014; CYP2C9 inh: 26

How did O=C(CN1C(=O)c2ccccc2C1=O)N1CCN(c2ccccn2)CC1 do in these assays?
CYP2C9 act: 1; CYP2C19 inhib: 2; CYP2C19 activ: 1; Cav32 inh: 0.38; CYP2C9 inh: -1

How did Cc1ccc(S(=O)(=O)N(CC(=O)N/N=C/c2ccco2)Cc2ccccc2)cc1 do in these assays?
CYP2C9 act: 0.6; CYP2C19 inhib: 36; CYP2C19 activ: 0.6; Cav32 inh: -1.5; CYP2C9 inh: 42

What do the screens show for `O=C(Nc1ccc(Cl)cc1C(F)(F)F)c1ccc(Cl)cc1`?
CYP2C9 act: 1.5; CYP2C19 inhib: 14; CYP2C19 activ: 0.9; Cav32 inh: -0.15; CYP2C9 inh: -53

How did O=C(NC1CCCCC1)N(Cc1ccc(F)cc1)Cc1nc2ccccc2c(=O)[nH]1 do in these assays?
CYP2C9 act: 1.1; CYP2C19 inhib: 12; CYP2C19 activ: 0.9; Cav32 inh: -0.62; CYP2C9 inh: -14

What do the screens show for `COc1ccc(OC)c(-c2cc(C(=O)Nc3c(C)nn(Cc4ccc(Cl)cc4)c3C)no2)c1`?
CYP2C9 act: 0.7; CYP2C19 inhib: 37; CYP2C19 activ: 0.6; CYP2C9 inh: 33

Results for CC(C)OC(=O)c1cn(-c2ccccc2)nc1-c1ccco1 ?
CYP2C9 act: 0.8; CYP2C19 inhib: 3; CYP2C19 activ: 1; Cav32 inh: -0.0018; CYP2C9 inh: 22

What do the screens show for `Cc1ccc(S(=O)(=O)Nc2ccc3c(c2)nc2n3CCN(Cc3ccccc3)C2)cc1`?
CYP2C9 act: 0; CYP2C19 inhib: 83*; CYP2C19 activ: 0.2; Cav32 inh: -2.7; CYP2C9 inh: 96*

Results for COc1ccc(OC)c(C(=O)CSc2nccc(-c3ccc(Br)cc3)n2)c1 ?
CYP2C9 act: 0.2; CYP2C19 inhib: 11; CYP2C19 activ: 0.9; Cav32 inh: -2; CYP2C9 inh: 79*

What do the screens show for `O=C(Cn1nnc(-c2cccs2)n1)N1c2ccccc2Sc2ccc(C(F)(F)F)cc21`?
Cav32 inh: -5.4*

What do the screens show for `OCCCc1nc2n(n1)C(c1ccccc1)C=C(c1ccc(F)cc1)N2` (centres undefined)?
Cav32 inh: 0.011

Results for COC(=O)c1ccc(N(C(=O)CNC(=O)c2ccco2)C(C(=O)NC2CCCC2)c2ccco2)cc1 (centres undefined) ?
Cav32 inh: -0.94

How did COC(=O)CC1SC(=O)NC1=Nc1ccccc1 (centres undefined) do in these assays?
CYP2C9 act: 0.8; CYP2C19 inhib: 30; CYP2C19 activ: 0.7; Cav32 inh: -0.28; CYP2C9 inh: 22
